# Test results: PubChem BioAssay (NCATS)
# Values joined by “and” are separate entries in the source; they are usually repeats but may differ in a detail not shown here. Equal entries are not always repeated. Records with an inconclusive call do not appear. Entries that show only a call come without a potency. Unmarked numbers belong to inactive results. Active and inactive are the calls of the source. The call rests on the fitted dose curve; in most records, active means well fitted cell-killing curve with a large enough effect; inconclusive means small, poorly fitted or top-dose-only effect, or effect the other way; inactive means no such curve, though single readings can be large or run the other way.
# Assay: Viability qHTS for spleen associated tyrosine kinase inhibitor (SYKi) naive MV4-11 cells (AID 1963823); further: nearly all actives have a fitted effect of over 40% in size
# Conditions: MV4-11 AML viability, CellTiter-Glo luminescence, 72 h; series mostly up to 45 µM
# Excerpt: Department of Medicine, Hematology/Oncology
# University Hospital Frankfurt, Germany.
# Trials have shown promising clinical activity of the selective SYK inhibitor entospletinib in patients with high expressing HOXA9/MEIS1 acute leukemias. As the development of resistance mechanisms is a common problem in the use of targeted drugs, we performed a chemical library screen to identify drug sensitivities in SYK inhibitor resistant AML cells. […] Glucocorticoids are potent immunosuppressants which work in part by inhibiting the transcription of cytokine genes.
# Described herein is a viability screen to look for activity in the SYK inhibitor naive cell line against four NCATS compound libraries (MIPE 5.0, NPC, NPACT, and Kinase) totaling 11372 compounds. Active hits were reacquired for confirmation and further secondary assay testing.
# SEQUENCE No. (e.g., 1, 2, 3, etc.); […] (e.g., Cells, Incubation, Reagent, etc.); VALUE; DESCRIPTION.
# 1; Media; 2uL; white, solid-bottom Corning assay plate.
# 2; Compounds; 23nL; Echo acoustic dispenser.
# 3; Cell; 5uL; 500 cells per well.
# 4: Incubation; 72hr; 37 C, 5% CO2, 95% humidity.
# 5; Reagent; 3uL; CellTiter-Glo reagent (Promega).
# 6; Incubation; 10min; room temperature.
# 7; Detection; Luminescence; ViewLux plate reader (PerkinElmer).
# NOTES (numbers refer to Sequence numbers above
# 1. Quantitative high-throughput screening (qHTS) of small molecule compounds was conducted on naive SYKi MV4-11 cell line.
# 2. Twenty-three nanoliter of small molecule compounds were added to each assay plates using the Echo acoustic dispenser (Beckman Coulter).
# 3. Cells were seeded into the assay plates at a final density of 500 cells in 5uL of media per well using the Multi-drop Combi dispenser.
# 4. Plates were covered with stainless steel gasketed lids and incubated for 72 hours at standard cell culture conditions.
# 5. Viability was assessed by adding 3uL of CellTiter-Glo detection reagent (Promega).
# 6. Plates were covered with gasket lids and incubated for 10 minutes at room temperature.
# 7. Luminescence was measured on a ViewLux plate reader (PerkinElmer).
# Potency means the concentration at half of the fitted maximal effect.
SMILES,Potency,viability (% of control)
COc1cccc(C(=O)NCCNc2nc3cc(C)cc(C)c3cc2C#N)c1,inactive,
CN1CCc2cccc3c2[C@H]1Cc1ccc(O)c(O)c1-3,5.96 µM (active),
COc1cc(NC(=O)c2cc(C3CC3)on2)c(OC)cc1Cl,inactive,
C=C1/C(=C/C=C2\CCC[C@@]3(C)C2CCC3[C@H](C)/C=C/[C@@H](O)C2CC2)C[C@@H](O)C[C@@H]1O (stereo not given in full),inactive,
NCC(=O)CCC(=O)O,inactive,
CC(=O)OCC1OC(O[C@H]2CC[C@]34C[C@]35CC(O)[C@]3(C)[C@@H]([C@H](C)CC/C=C(\C)C(=O)O)C(O)C[C@@]3(C)C5CC[C@H]4C2(C)C)C(O)C(O)C1OC1OCC(O)C(O)C1O (stereo not given in full),,62.3% [at 9.25 µM]
CCN(CC)Cc1ccc2cc(COC(=O)Nc3ccc(C(=O)NO)cc3)ccc2c1,291 nM (active) and 468 nM (active),
COc1cc(O)cc(OC2OC(CO)C(O)C(O)C2O)c1 (stereo not given),inactive,
Cc1cnc(Nc2cccc(CN3CCOCC3)c2)nc1Nc1cccc(S(=O)(=O)NC(C)(C)C)c1,0.0934 µM (active),
CC(COc1ccccc1)NN (stereo not given),inactive,
Cc1ccc(Cc2c(C)nc3nc(SCC(=O)NCCN4CCNCC4)nn3c2C)cc1,inactive,
FC(F)(F)c1nnc2c(Sc3ccccc3)nc3ccc(Cl)cc3n12,1.46 µM (active),
C[C@@H]1Cc2c([nH]c3ccccc23)[C@@H](c2c(F)cc(/C=C/C(=O)O)cc2F)N1CC(C)(C)F,23.5 µM (active),
c1cc(-c2cnn3cc(-c4ccc(N5CCNCC5)cc4)cnc23)c2cccnc2c1,0.662 µM (active),
CCC1CCCCN1C(=O)n1ncc(C(O)(c2ccccc2)c2ccccc2)n1 (stereo not given),11.8 µM (active),
NCCc1ccc(O)c(O)c1,20.9 µM (active),
C1CCC[C@H]2CCCN3CC[C@@H](CCCCCC[C@@H]4CCCN5CC[C@@H](CC1)O[C@@H]45)O[C@@H]23,,90.7% [at 0.177 µM]
Cc1ccccc1-c1cc(N2CCN(C)CC2)ncc1N(C)C(=O)C(C)(C)c1cc(C(F)(F)F)cc(C(F)(F)F)c1,inactive,
CC1(C)OC[C@@H]2O[C@@]3(C(=O)O)OC(C)(C)O[C@H]3[C@@H]2O1,inactive,
CCCCNC(=O)[C@@H]1Cc2ccccc2N1C(=O)[C@@H](N)CC,inactive,

SMILES,Potency,viability (% of control)
Cc1cccc(/C=N/Nc2cc(N3CCOCC3)nc(OCCc3ccccn3)n2)c1,1.32 µM (active),
CCCOc1ccc2c(c1)CC[C@@H]1[C@@H]2CC[C@]2(C)C(OC)CC[C@@H]12 (stereo not given in full),inactive,
CCc1c(-c2ccccc2C)nc2c(C#N)c[nH]n2c1=O,inactive,
C[C@@H]1O[C@@H](O[C@H]2[C@H](O[C@H]3[C@H](O[C@H]4CC[C@@]5(C=O)C(CC[C@]6(C)C5CC=C5C7CC(C)(C)C[C@@H](O)[C@]7(C)CC[C@]56C)C4(C)C)O[C@H](C(=O)O)[C@@H](O)[C@@H]3O)OC[C@@H](O)[C@@H]2O)[C@H](O)[C@H](O)[C@H]1O (stereo not given in full),,85.7% [at 9.25 µM]
Cc1cc(C)c(S(=O)(=O)N(CCc2cccc(Br)c2)Cc2ccc(-c3cccc(S(C)(=O)=O)c3)cc2)c(C)c1,inactive,
CC1=CCC[C@@H]2[C@@](C)(CCc3ccoc3)[C@H](C(=O)O)CC[C@@]12C,2.86 µM (active),
COC(=O)C12CCC(C)C(C)C1C1=CCC3C4(C)CCC(OC(C)=O)C(C)(C)C4CCC3(C)C1(C)CC2 (stereo not given),inactive,
N#C/C(=C1/SC[C@@H](c2ccc(Cl)cc2Cl)S1)n1ccnc1,11.9 µM (active),
CCCCNc1ncc2c(-c3ccc(S(=O)(=O)N4CCOCC4)cc3)nn(C3CCC(O)CC3)c2n1 (stereo not given),0.0184 µM (active),
CN1[C@@H]2CCC[C@H]1CC(NC(=O)c1nn(C)c3ccccc13)C2 (stereo not given in full),inactive,
CCn1c2ccccc2c2cc(Nc3ccnc(NCCCN4CCOCC4)n3)ccc21,2.31 µM (active),
CCCCC(O)/C=C(C)/C=C/C=C/C(=O)N1CCCC1=O (stereo not given),inactive,
Cn1cc(/C=C/C(=O)c2cccc(F)c2)cc1/C=C/C(=O)NO,3.72 µM (active),
CC1=C(CO)C(=O)O[C@@H]([C@@H](C)[C@H]2CC[C@H]3[C@@H]4C[C@H]5O[C@]56[C@@H](O)C=CC(=O)[C@]6(C)[C@H]4CC[C@]23C)C1,0.296 µM (active),
CC1c2cccc(O)c2C(O)=C2C(=O)C3(O)C(O)=C(C(N)=O)C(=O)C(N(C)C)C3C(O)C21 (stereo not given),20.9 µM (active),
CCC(C)C(=O)OC[C@H]1O[C@H](O[C@H]2O[C@H](CO)[C@@H](O)[C@H](O)[C@H]2O)[C@H](O)[C@@H](O)[C@@H]1O (stereo not given in full),inactive,
Cc1cc(-c2nncc3c(C(C)(C)C)c(OCc4ncnn4C)nn23)no1,inactive,
CC(C)(O)C(O)C(=O)OCc1ccc(O[C@@H]2O[C@H](CO)[C@@H](O)[C@H](O)[C@H]2O)cc1 (stereo not given in full),inactive,
CCc1cc(S(=O)(=O)O)c2cc(C(C)C)cccc1-2,inactive,
C[C@H]1COC2=C1C(=O)C(=O)c1c2ccc2c1CCCC2(C)C,5.9 µM (active),
